# Laboratory results as given in the supplement of paper PMC9694430.
# Columns and labels:
# Assay in all cases: thermal shift delta Tm vs DMSO control; higher = stronger stabilization (binding)
# Settings in all cases: 12.5 µM; protein concentration 2 µM
# LOC_OS02G45750-cb003 = test system: LOC_OS02G45750-cb003
# How it was run: (§1)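 Rice kinase domain constructs, made in E. coli and purified, were placed in 96-well plates at 2 μM in 19.5 μl of 100 mM potassium phosphate pH 7.5, 150 mM NaCl, 10% glycerol and 5 × SYPRO Orange, with compound in DMSO. A temperature ramp from 25°C to 95°C at 0.05°C/s was used for differential scanning fluorimetry. The melting temperature shift is a triplicate mean compared with DMSO-only protein, derived from Boltzmann fits.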
# LOC_OS02G54510-cb004 = test system: LOC_OS02G54510-cb004
# How it was run: as §1
# LOC_OS03G04050-cb001 = test system: LOC_OS03G04050-cb001
# How it was run: as §1
# LOC_OS03G12390-cb001 = test system: LOC_OS03G12390-cb001
# How it was run: as §1
# LOC_OS03G27990-cb004 = test system: LOC_OS03G27990-cb004
# How it was run: as §1
# LOC_OS03G50450-cb001 = test system: LOC_OS03G50450-cb001
# How it was run: as §1
# LOC_OS03G50810-cb003 = test system: LOC_OS03G50810-cb003
# How it was run: as §1
# LOC_OS04G35114-cb001 = test system: LOC_OS04G35114-cb001
# How it was run: as §1
# LOC_OS04G38480-cb003 = test system: T1, LOC_OS04G38480-cb003
# T1 sequence (whole entry): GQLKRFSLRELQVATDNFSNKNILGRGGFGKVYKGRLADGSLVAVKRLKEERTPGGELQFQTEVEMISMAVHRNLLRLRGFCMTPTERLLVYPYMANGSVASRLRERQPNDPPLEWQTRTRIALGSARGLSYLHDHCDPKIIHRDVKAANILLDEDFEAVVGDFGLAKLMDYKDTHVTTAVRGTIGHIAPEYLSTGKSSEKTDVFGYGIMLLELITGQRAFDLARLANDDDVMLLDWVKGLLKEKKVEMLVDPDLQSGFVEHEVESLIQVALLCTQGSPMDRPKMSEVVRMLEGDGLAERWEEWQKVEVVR
# How it was run: as §1
# LOC_OS04G41100-cb001 = test system: T2, LOC_OS04G41100-cb001
# T2 sequence (whole entry): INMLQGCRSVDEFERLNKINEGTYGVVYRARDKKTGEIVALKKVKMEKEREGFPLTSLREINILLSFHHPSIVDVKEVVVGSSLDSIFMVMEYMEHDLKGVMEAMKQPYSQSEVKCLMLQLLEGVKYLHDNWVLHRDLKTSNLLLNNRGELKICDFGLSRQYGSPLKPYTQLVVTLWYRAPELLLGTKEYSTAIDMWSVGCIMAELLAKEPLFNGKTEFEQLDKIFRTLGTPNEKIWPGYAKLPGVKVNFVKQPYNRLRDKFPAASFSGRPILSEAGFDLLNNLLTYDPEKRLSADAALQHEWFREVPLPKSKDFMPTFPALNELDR
# How it was run: as §1
# LOC_OS04G57630-cb004 = test system: LOC_OS04G57630-cb004
# How it was run: as §1
# LOC_OS05G07850-cb002 = test system: LOC_OS05G07850-cb002
# How it was run: as §1
# LOC_OS05G16824-cb004 = test system: LOC_OS05G16824-cb004
# How it was run: as §1
# LOC_OS05G28520-cb001 = test system: LOC_OS05G28520-cb001
# How it was run: as §1
# LOC_OS05G30820-cb001 = test system: LOC_OS05G30820-cb001
# How it was run: as §1
# LOC_OS05G43570-cb004 = test system: LOC_OS05G43570-cb004
# How it was run: as §1
# LOC_OS06G16330-cb003 = test system: LOC_OS06G16330-cb003
# Sequence of LOC_OS06G16330-cb003 (as listed by the source): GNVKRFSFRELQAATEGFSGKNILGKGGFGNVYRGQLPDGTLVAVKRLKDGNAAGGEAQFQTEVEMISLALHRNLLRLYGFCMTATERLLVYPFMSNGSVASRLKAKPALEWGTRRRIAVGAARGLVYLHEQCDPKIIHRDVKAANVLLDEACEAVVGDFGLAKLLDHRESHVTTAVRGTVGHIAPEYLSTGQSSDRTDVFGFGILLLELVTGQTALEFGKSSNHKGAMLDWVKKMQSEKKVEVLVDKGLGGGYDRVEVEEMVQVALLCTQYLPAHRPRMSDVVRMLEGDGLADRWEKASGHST
# How it was run: as §1
# LOC_OS06G22820-cb001 = test system: T3, LOC_OS06G22820-cb001
# T3 sequence (whole entry): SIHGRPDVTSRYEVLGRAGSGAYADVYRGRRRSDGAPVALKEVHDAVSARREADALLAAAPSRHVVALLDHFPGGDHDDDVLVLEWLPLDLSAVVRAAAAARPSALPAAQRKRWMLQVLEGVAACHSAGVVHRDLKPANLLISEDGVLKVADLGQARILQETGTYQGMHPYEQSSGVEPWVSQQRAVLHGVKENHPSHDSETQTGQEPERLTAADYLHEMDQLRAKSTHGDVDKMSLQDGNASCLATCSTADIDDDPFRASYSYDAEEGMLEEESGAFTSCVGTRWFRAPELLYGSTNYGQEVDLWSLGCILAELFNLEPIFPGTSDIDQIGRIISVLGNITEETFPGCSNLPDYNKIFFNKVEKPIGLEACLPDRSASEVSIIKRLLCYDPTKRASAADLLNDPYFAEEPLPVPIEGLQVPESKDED
# How it was run: as §1
# LOC_OS07G06570-cb004 = test system: LOC_OS07G06570-cb004
# How it was run: as §1
# LOC_OS07G07230-cb001 = test system: LOC_OS07G07230-cb001
# How it was run: as §1
# 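Note: purified Escherichia coli-expressed rice kinase domain construct.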
SMILES,thermal shift delta Tm (LOC_OS02G45750-cb003) [°C],thermal shift delta Tm (LOC_OS02G54510-cb004) [°C],thermal shift delta Tm (LOC_OS03G04050-cb001) [°C],thermal shift delta Tm (LOC_OS03G12390-cb001) [°C],thermal shift delta Tm (LOC_OS03G27990-cb004) [°C],thermal shift delta Tm (LOC_OS03G50450-cb001) [°C],thermal shift delta Tm (LOC_OS03G50810-cb003) [°C],thermal shift delta Tm (LOC_OS04G35114-cb001) [°C],thermal shift delta Tm (LOC_OS04G38480-cb003) [°C],thermal shift delta Tm (LOC_OS04G41100-cb001) [°C],thermal shift delta Tm (LOC_OS04G57630-cb004) [°C],thermal shift delta Tm (LOC_OS05G07850-cb002) [°C],thermal shift delta Tm (LOC_OS05G16824-cb004) [°C],thermal shift delta Tm (LOC_OS05G28520-cb001) [°C],thermal shift delta Tm (LOC_OS05G30820-cb001) [°C],thermal shift delta Tm (LOC_OS05G43570-cb004) [°C],thermal shift delta Tm (LOC_OS06G16330-cb003) [°C],thermal shift delta Tm (LOC_OS06G22820-cb001) [°C],thermal shift delta Tm (LOC_OS07G06570-cb004) [°C],thermal shift delta Tm (LOC_OS07G07230-cb001) [°C]
S=C(NCc1ccc2c(c1)OCO2)N1CCN(c2ncnc3c2oc2ccccc23)CC1 [Amuvatinib (MP-470)],0.86,-2.11,0.55,0.66,0.56,0.69,0.68,-0.04,0.39,0.47,0.4,1.46,-4.2,0.42,0.8,0.49,1.01,0.7,0.32,0.06
NC(=O)c1ncn([C@@H]2O[C@H](CO)[C@@H](O)[C@H]2O)c1N [AICAR (Acadesine)],0.81,0.42,0.68,0.15,0.5,0.66,0.55,0.59,0.31,0.46,0.05,0.57,-1.12,-0.02,0.45,0.5,0.02,0.92,1.07,-0.25
FC(F)c1nc2ccccc2n1-c1nc(N2CCOCC2)nc(N2CCOCC2)n1,0.78,0.23,0.44,0.51,0.31,0.75,0.35,0.03,1.98,0.9,0.39,0.04,1.24,0.54,0.54,0.5,0.49,0.93,0.84,0.3
CC1(C)C=Cc2c(ccc3c2OC[C@@H](c2ccc(O)cc2O)C3)O1 [Glabridin],0.34,-0.24,0.88,0.93,0.6,0.36,0.74,0.79,1.12,0.7,0.75,1.39,7.49,0.24,-0.16,0.51,0.92,0.89,0.51,-0.99
COc1cc(Nc2ncc3c(n2)-c2ccc(Cl)cc2C(c2c(F)cccc2OC)=NC3)ccc1C(=O)O [Alisertib (MLN8237)],2.28,4.54,0.09,0.11,-0.26,-0.33,1.53,2.39,0.2,0.09,-0.1,10.3,5.74,0.02,0.19,0.06,2.21,0.35,0.77,0.11
